Only some compounds are listed: those with a hit (about 0.31% of all), similar ones and a draw of the others.
TRPML1 blocker = qHTS for Inhibitors of the Human Mucolipin Transient Receptor Potential 1 (TRPML1); activity change, negative = inhibition, % (no concentration beside the values); hit rate 0.02% among 390,000; AID 624415, 2012; Mucolipin-1 (Homo sapiens), Q9GZU1; TRPML1-inducible cells, Ca2+ dye fluorescence, FDSS; active compounds read low; inhibition of EC80 agonist-evoked calcium signal; in the data active = activity change below about -50%; inconclusive = between about -30% and that limit;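 also: stimulus is agonist 54-4 at its EC80 concentration; % is scaled to controls: 0 for no effect and ±100 for the full control effect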
Target sequence (Q9GZU1 whole entry, looked up): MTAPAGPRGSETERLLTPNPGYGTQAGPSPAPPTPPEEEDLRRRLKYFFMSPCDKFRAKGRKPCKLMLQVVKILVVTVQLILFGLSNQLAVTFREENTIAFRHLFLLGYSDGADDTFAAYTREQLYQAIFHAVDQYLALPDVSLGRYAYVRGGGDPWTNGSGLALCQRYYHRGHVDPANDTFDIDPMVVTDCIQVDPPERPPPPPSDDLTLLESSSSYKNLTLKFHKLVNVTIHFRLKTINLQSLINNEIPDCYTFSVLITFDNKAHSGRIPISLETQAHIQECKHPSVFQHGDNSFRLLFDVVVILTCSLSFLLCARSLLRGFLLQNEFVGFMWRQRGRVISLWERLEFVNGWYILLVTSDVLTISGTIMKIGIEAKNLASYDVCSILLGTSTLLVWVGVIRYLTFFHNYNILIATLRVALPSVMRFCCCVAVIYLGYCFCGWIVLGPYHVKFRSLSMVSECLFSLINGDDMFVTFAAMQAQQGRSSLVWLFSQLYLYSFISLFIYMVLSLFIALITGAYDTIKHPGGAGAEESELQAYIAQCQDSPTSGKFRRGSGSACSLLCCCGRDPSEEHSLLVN
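TRPML1-DL cells, Tet-induced overnight (~16 h, 37 °C) at 1,500 cells/well, were loaded with Ca8 no-wash dye plus quencher for 45-90 min at room temperature. Compounds were pinned during FDSS kinetic reading; agonist 54-4 at EC80 (4 uM final) then added.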
TRPML1 agonist = qHTS for Agonists of the Human Mucolipin Transient Receptor Potential 1 (TRPML1). hit rate 0.12% among 410,000. TRPML1-expressing cells, Ca2+ dye fluorescence, FDSS. Mucolipin-1 (Homo sapiens), Q9GZU1. activation, % (no concentration beside the values); in the data active = activation above about 50%; inconclusive = mostly about 30% to 49%; also: 0% is about no effect
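Calcium fluorescence on an FDSS kinetic reader gave the read-out. Tet-induced TRPML1-DL cells were plated overnight, dye-loaded (Ca8 with quencher, 45-90 min, room temperature, dark), then read 110 s after compound addition, and again 110 s after 4uM final 54-4 (EC80).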
TRPV1 PAM = HTS Assay for Compounds that Act as Potentiators of the Vanilloid Receptor 1; Transient receptor potential cation channel subfamily V member 1 (Homo sapiens), Q8NER1; TRPV1-expressing cells, Fluo-8 calcium influx, capsaicin EC20 potentiation; potentiation, % at 8.33 µM; hit rate 0.02% among 320,000; AID 540277, 2011; in the data active = potentiation above about 80%; inconclusive = between about 30% and that limit; also: 0% is about no effect
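Fluo-8 calcium influx in TRPV1-expressing cells, kinetic read (ex 480/em 520 nm). Compound added and read 3 min for agonist activity, followed by capsaicin at EC20 final and 2 min further read for enhancement.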
TRPV1 ag = HTS Assay for Compounds that Act as Agonists of the Vanilloid Receptor 1; TRPV1-expressing cells, Fluo-8 calcium influx, agonist mode; activation, % at 8.33 µM; hit rate 0.19% among 320,000; AID 540275, 2011; in the data active = activation above about 80%; inconclusive = between about 30% and that limit; also: 0% is about no effect
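TRPV1-expressing cells were cultured overnight at 35.5C and loaded with Fluo-8 calcium dye for 40 to 90 min at room temperature. After a 10 s baseline, compound was added and calcium influx was read kinetically for 3 min (ex 480/em 520 nm).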
An asterisk follows results filed as active.

`O=C(COC(=O)/C=C/c1ccccc1)Nc1cccnc1Cl` gave TRPML1 blocker -7.6, TRPML1 agonist 0.4, TRPV1 PAM 2.1 and TRPV1 ag 7.8.
Screening C(=C\c1ccnc2ccccc12)/c1ccc(N2CCNCC2)cc1 returned TRPML1 agonist 0.6.
For CC(C)CCN1C(=O)c2cccc3c(N)ccc(c23)C1=O the results were TRPML1 blocker -12.2 and TRPML1 agonist 88.6*.
`CCNc1c2c3c(cccc3n(C)c1=O)C(=O)c1ccccc1-2` gave TRPML1 blocker -28.8, TRPML1 agonist 66.8*, TRPV1 PAM -9.1 and TRPV1 ag 86.4*.
For Cn1c(=O)c(NC2CCCCC2)c2c3c(cccc31)C(=O)c1ccccc1-2 the results were TRPML1 blocker inconclusive, TRPML1 agonist 100.0*, TRPV1 PAM 15.2 and TRPV1 ag 89.0*.
Screening Cc1ccc(C(=O)NCC(c2ccco2)S(=O)(=O)c2ccc(Cl)cc2)cc1C (configuration not stated) returned TRPML1 blocker -21.0 and TRPML1 agonist 0.9.
COc1ccc(C(=O)N2CCN(c3nc4c(C)c(Cl)ccc4s3)CC2)c(OC)c1 was read as TRPML1 blocker 29.0 and TRPML1 agonist -0.4.
COc1cc(Cl)c(C)cc1NC(=O)Cc1ccc(OC)c(OC)c1 was read as TRPML1 blocker 4.5, TRPML1 agonist 2.5, TRPV1 PAM -24.3 and TRPV1 ag 89.2*.
`CCOC(=O)c1c(NC(=O)C(C)Sc2cn(CCNC(=O)c3c(F)cccc3F)c3ccccc23)sc2c1CCC2` (configuration not stated) gave TRPML1 blocker -21.3 and TRPML1 agonist -0.1.
Cc1cc(C)c(C(=O)N2CCCC(Nc3ccc(F)cc3)C2)o1 (configuration not stated) was read as TRPML1 blocker 10.4, TRPML1 agonist 1.0, TRPV1 PAM -6.0 and TRPV1 ag 83.0*.
For CC(=O)c1ccc(NC(=O)N2CCN(c3ccc(C)cc3)C(C)C2)cc1 (configuration not stated) the results were TRPML1 blocker 18.1, TRPML1 agonist 0.3, TRPV1 PAM 2.4 and TRPV1 ag 84.3*.
Screening O=C(Nc1cccnc1)c1ccc(N2CCOCC2)c([N+](=O)[O-])c1 returned TRPML1 blocker -13.4, TRPML1 agonist 0.3, TRPV1 PAM -23.2 and TRPV1 ag inconclusive.
CC(=O)c1cc2c(cc1NC(=O)c1cnn(-c3ccc(C)cc3)c1-n1cccc1)OCO2 was read as TRPML1 blocker 18.6 and TRPML1 agonist 0.0.
`COc1ccc(-n2nc(C(=O)NCC(=O)NCCCN3CCC(C)CC3)c3ccccc3c2=O)cc1Cl` gave TRPML1 blocker 7.7, TRPML1 agonist -0.6, TRPV1 PAM 0.0 and TRPV1 ag -3.0.
For COc1cccc(CNC(=O)CCn2ccc3cc(S(=O)(=O)N4CCCC4)ccc32)c1 the results were TRPML1 blocker 14.7, TRPML1 agonist -0.7, TRPV1 PAM 9.7 and TRPV1 ag 89.2*.
COc1ccccc1CNC(=O)c1cnc2sc(N3CCCCCC3)nn2c1=O was read as TRPML1 blocker 44.4 and TRPML1 agonist 0.7.
CCOC(=O)c1sc(-c2ccccc2)cc1NC(=O)Nc1ccccc1 was read as TRPML1 blocker -9.6, TRPML1 agonist 0.6, TRPV1 PAM 0.2 and TRPV1 ag 87.8*.
`Cc1cc(C)c(Cn2c(C)c(CNCCCc3ccccc3)c(C(=O)O)c2C)c(C)c1` gave TRPML1 blocker 0.6 and TRPML1 agonist -0.6.
`Cn1nccc1C(=O)NC1CCCc2c1cnn2-c1ccc(C(C)(C)C)cc1` (configuration not stated) gave TRPML1 blocker 33.9, TRPML1 agonist -0.4, TRPV1 PAM 4.3 and TRPV1 ag 81.0*.
Screening CCCCCCCCCC[n+]1ccc(/C=C/c2c(C)[nH]c3ccccc23)c2ccccc21 returned TRPML1 agonist 3.4.
`CC(Oc1ccccc1)C(=O)Nc1ccccc1C(=O)OCc1cc(=O)n2nc(C(C)C)sc2n1` (configuration not stated) gave TRPML1 blocker -19.1 and TRPML1 agonist 0.9.
`Cc1ccc(C2C(C#N)=C(N)SC(N)=C2C#N)cc1` gave TRPML1 blocker 8.0, TRPML1 agonist 4.6, TRPV1 PAM -0.2 and TRPV1 ag 3.5.
`CCN(CC)c1ccc(NS(=O)(=O)c2cc(-c3onc(C)c3C)ccc2OC)c(C)c1` gave TRPML1 blocker 23.2 and TRPML1 agonist 0.5.
COc1ccc(CC(=O)Nc2cccc3ccccc23)cc1OC was read as TRPML1 blocker 2.7, TRPML1 agonist -0.6, TRPV1 PAM -7.3 and TRPV1 ag 89.0*.

High-throughput results deposited in PubChem BioAssay by National Center for Advancing Translational Sciences (NCATS).
